According to PubChem BioAssay (NCI):
Compounds without any hit were thinned out: in the full panel of roughly 79,000, 15% have a hit. Rule as the data show it: active = growth inhibition above about 70%; inactive = the rest.

Tests used:
[1] = NCI Yeast Anticancer Drug Screen. Data for the rad50 strain (AID 155);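 also: 0% = growth of vehicle-only cultures of the same strain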; conditions: S. cerevisiae rad50 strain growth inhibition; at 50.0 µM; active compounds read high
Summary of the method: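 Inhibition values express reduced yeast growth in compound-treated cultures relative to vehicle-treated controls.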

[2] = NCI Yeast Anticancer Drug Screen. Data for the mec2-1 strain (AID 157); conditions: S. cerevisiae mec2-1 strain, at 50.0 µM, active compounds read high
Summary of the method: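 Cells of the genetically defined mec2-1 yeast strain are incubated with test compound. Inhibition of growth is calculated against vehicle-treated controls.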

[3] = NCI Yeast Anticancer Drug Screen. Data for the sgs1 mgt1 strain (AID 161);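 also: 0% = growth of cultures given vehicle only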; conditions: S. cerevisiae sgs1 mgt1 strain, at 50.0 µM, active compounds read high
Summary of the method: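 Inhibition of yeast growth, normalised to vehicle-treated controls, is reported for a strain bearing genetic alterations in DNA damage repair.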

[4] = NCI Yeast Anticancer Drug Screen. Data for the cln2 rad14 strain (AID 165);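 also: 0% = growth equal to vehicle treated cultures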; conditions: S. cerevisiae cln2 rad14 strain, at 50.0 µM, active compounds read high
Summary of the method: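 The screen exposed genetically defined yeast (cln2 rad14) to test compounds and scored growth inhibition relative to vehicle-treated controls.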

[5] = NCI Yeast Anticancer Drug Screen. Data for the bub3 strain (AID 167); conditions: S. cerevisiae bub3 mutant strain, at 50.0 µM, active compounds read high
Summary of the method: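 Steps: expose the mutant yeast strain to compound; grow alongside vehicle-treated cultures; measure growth; express inhibition against the vehicle cultures.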

[6] = NCI Yeast Anticancer Drug Screen. Data for the mlh1 rad18 strain (AID 175); conditions: S. cerevisiae mlh1 rad18 strain growth inhibition; at 50.0 µM; active compounds read high
Summary of the method: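 Compound-treated yeast growth, normalised to vehicle controls. Strain bears defined DNA repair mutations.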

Measured: growth inhibition

CC1(C)C2CCC1(C)C(OC(=O)C1OC(O)C(O)C(O)C1O)C2 (stereo unspecified)
inactive: [1] -1.3% | [2] 24.9% | [3] 12.8% | [4] -2.75% | [5] 27.6% | [6] 28.9%

CCCCC(O)(c1ccccc1)c1ccccc1CN(C)C (stereo unspecified)
inactive: [1] 1.7% | [2] -3% | [3] -0.65% | [4] 6.15% | [5] -2.05% | [6] -4.8%

COc1cc(C(O)C2(c3ccc(O)c(OC)c3)NC(=O)NC2=O)ccc1O (stereo unspecified)
inactive: [1] -22.2% | [2] 16.3% | [3] -9.35% | [4] -16.9% | [5] 35.2% | [6] -14.3%

O=C1CC2(CCCC2)C(=O)N1c1cccc([N+](=O)[O-])c1
inactive: [1] 10.8% | [2] 5% | [3] 17.4% | [4] 11% | [5] 11.7% | [6] -4.85%

NC(=O)c1ccc(C(F)(F)F)cc1O
inactive: [1] 7.6% | [2] 12.6% | [3] -4.65% | [4] -21.4% | [5] 1.2% | [6] 10%

COC(=O)C(C(=O)C(=O)Nc1c(Cl)cc([N+](=O)[O-])cc1Cl)c1nc2cc(C)c(C)cc2[nH]c1=O (stereo unspecified)
inactive: [1] 16.6% | [2] 3.1% | [3] 20.8% | [4] 14.3% | [5] -4.85% | [6] -9.75%

N=C(N=C(N)N)N1CCOCC1
inactive: [1] 8.95% | [2] 20.1% | [3] 9.75% | [4] 32.7% | [5] 30.1% | [6] -0.55%

NCC(=O)NC1CCCCC1
inactive: [1] 30.6% | [2] 1.85% | [3] -8.45% | [4] 25.4% | [5] -3.65% | [6] 5.3%

CC1CCCN2C(=O)CN(Cc3ccccc3)CC(=O)N12 (stereo unspecified)
inactive: [1] 9.85% | [2] -3.3% | [3] -8.55% | [4] 13.4% | [5] 3.1% | [6] -4.45%

COc1nc(C(O)C2OC(C)(C)OCC2O)[nH]c1C#N (stereo unspecified)
inactive: [1] 6.05% | [2] 7% | [3] 7.75% | [4] 10.7% | [5] 2.35% | [6] 7.35%

O=[N+]([O-])c1ccc(NC(c2ccccc2)c2ccc3cccnc3c2O)cc1 (stereo unspecified)
inactive: [1] -6.35% | [2] -20.1% | [3] 0.2% | [4] -15.3% | [5] -2.75% | [6] -10.3%

O=[N+]([O-])c1ccc(N2CCN=N2)cc1
inactive: [1] -24.2% | [2] -14.6% | [3] -15.2% | [4] 2.35% | [5] -14.2% | [6] -6.75%

C=C1C(=O)OC2/C=C(\C)CC/C=C(/C=O)C(OC(=O)C(C)C)C(O)C12 (stereo unspecified)
inactive: [1] -12.2% | [2] -55.4% | [3] 17.6% | [4] -7.25% | [5] -42.1% | [6] -31.6%

O=CN(c1ccccc1)c1ccccc1
inactive: [1] 3.8% | [2] -2.4% | [3] -2.7% | [4] -15.4% | [5] -4.55% | [6] -23.6%

CN(C)/C=N/NC(=O)c1ccccc1N
inactive: [1] -15% | [2] -15.7% | [3] -6.75% | [4] -11.6% | [5] 2.15% | [6] 0.55%

CCN(CC)CCN1C(=O)N(CCN(CC)CC)C(=O)C(CC)(CC)C1=O
inactive: [1] 13.9% | [2] -2.15% | [3] 12.5% | [4] 22.9% | [5] -1.65% | [6] 34.1%

COC(=O)c1nc(=S)[nH]c(C(=O)OC)c1C(=O)c1cccnc1
inactive: [1] -4.3% | [2] 15.2% | [3] 17.4% | [4] 4.25% | [5] 39.4% | [6] 17.9%

CN=C/C(C(C)=O)=C(\C)O
inactive: [1] 4.1% | [2] -0.05% | [3] -4.85% | [4] 3.6% | [5] 8.5% | [6] 0.65%

CCN(CC)CCSCCSCCN(CC)CC
inactive: [1] -24.7% | [2] -1.55% | [3] -3.05% | [4] -39% | [5] 8.65% | [6] -10.3%

Cc1ccc(S(=O)(=O)N2CCC(C(=O)N3CCCC3)(c3cccc(C)c3)CC2)cc1
inactive: [1] -55.5% | [2] -35.4% | [3] -46.4% | [4] 0.1% | [5] -38.5% | [6] -43.1%

Cc1cnc(N)s1
inactive: [1] 3.8% | [2] -23.9% | [3] -7.8% | [4] -24.7% | [5] -11.2% | [6] 9.45%

COc1cccc(/C(Cl)=C(\C=O)c2cccc(OC)c2)c1
inactive: [1] 12.8% | [2] 19.1% | [3] 2.2% | [4] 10.7% | [5] 34% | [6] -10.1%

O=C1CC2(CC(=O)N1CCc1c[nH]c3ccccc13)OCCO2
inactive: [1] -1.35% | [2] 9.05% | [3] 10.1% | [4] -0.5% | [5] 20.6% | [6] -6.15%

S=C(N/N=C1\CSCc2ccccc21)Nc1cc(Cl)ccc1Cl
inactive: [1] 11.9% | [2] -4.45% | [3] 6.05% | [4] 10.2% | [5] 23.9% | [6] 0.5%

Nc1c(S(=O)(=O)O)cc(Br)c2c1C(=O)c1ccccc1C2=O
inactive: [1] 54.5% | [2] 15.8% | [3] 38.7% | [4] 38% | [5] 45.8% | [6] 56.4%

Oc1cccc2c(O)cccc12
inactive: [1] 0.55% | [2] 22.8% | [3] 26.4% | [4] -9.55% | [5] 25.5% | [6] 32.8%

NNC(=O)CC(=O)N(C(=O)/C=C/c1ccccc1)c1ccc(Cl)cc1
inactive: [1] -11.9% | [2] -16.9% | [3] 15.1% | [4] 24% | [5] -14.5% | [6] 19.4%

CC(=O)Nc1ccc2oc(C)nc2c1
inactive: [1] 23.9% | [2] -1.3% | [3] 8.3% | [4] 8.7% | [5] 13.2% | [6] 20.6%

N/C(=C\C(=O)c1ccccc1)C(=O)c1ccccc1
inactive: [1] 5.7% | [2] 4.65% | [3] -15.5% | [4] -10.7% | [5] 0.65% | [6] -1.55%

COc1ccc(/C=N/Nc2nc3ccccc3c(=O)n2-c2ccccc2)cc1
inactive: [1] -56.3% | [2] -17.8% | [3] -38.6% | [4] -29.2% | [5] -11% | [6] -42%

NNC(=O)Nc1ccccc1
inactive: [1] 3.8% | [2] 5.55% | [3] -0.5% | [4] -13.6% | [5] -2.4% | [6] -3.15%

CC1(C)Oc2ccc3c(=O)c(-c4ccccc4)c(-c4ccccc4)oc3c2C1C(=O)O (stereo unspecified)
inactive: [1] 12.5% | [2] -1.35% | [3] -17.6% | [4] 12.8% | [5] 0.25% | [6] 10.8%

ClC1CCC(c2ccccc2)CC1 (stereo unspecified)
inactive: [1] 9.2% | [2] -3.45% | [3] 1.5% | [4] 3.75% | [5] -11.2% | [6] -2.6%

CC(C)(C)OC(=O)N1CCc2c(n(C/C=C/c3ccccc3)[nH]c2=O)C1
inactive: [1] -30.2% | [2] -14.3% | [3] -4.85% | [4] -0.3% | [5] 1.55% | [6] -19.4%

CCOC(=O)C1OC1(C)c1ccc(Cl)cc1 (stereo unspecified)
inactive: [1] 6.1% | [2] 3.8% | [3] -0.7% | [4] 5.25% | [5] -5.8% | [6] 0.6%

CCc1cc2c(O)c(c1)Cc1cc(CC)cc(c1O)Cc1cc(CC)cc(c1O)Cc1cc(CC)cc(c1O)Cc1cc(CC)cc(c1O)Cc1cc(CC)cc(c1O)Cc1cc(CC)cc(c1O)C2
inactive: [1] 6.55% | [2] 27.2% | [3] 19.8% | [4] 6.5% | [5] 6.9% | [6] 17.3%

COCCNC(C)=O
inactive: [1] 13.8% | [2] 0.7% | [3] 12% | [4] -17.1% | [5] -11.2% | [6] 3.7%

Nc1ccc(-c2nc3ccc(N)cc3[nH]2)cc1
inactive: [1] -17.1% | [2] -17.9% | [3] -18.1% | [4] 6.45% | [5] -4% | [6] -18.2%

COc1cc2c(cc1OC)C1c3cc(OC)c(OC)cc3CC(=O)N1CC2 (stereo unspecified)
inactive: [1] 17.6% | [2] 7.1% | [3] 38.5% | [4] 19.3% | [5] 24.5% | [6] 37.6%

CC1OC(OC2C(CO)OC(O[C@H]3CC[C@@]4(C)C(=CC[C@H]5[C@@H]6C[C@@H]7O[C@]8(CC[C@@H](C)CN8)[C@@H](C)[C@@H]7[C@@]6(C)CC[C@@H]54)C3)C(O)C2O)C(O)C(O)C1O (stereo partly specified)
inactive: [1] -17.1% | [2] -26.6% | [3] -0.75% | [4] 15.2% | [5] 6.1% | [6] 1.7%

COC(=O)c1nc(NN)[nH]c(=O)c1CCCCCc1c(C(=O)OC)[nH]c(NN)cc1=O
inactive: [1] -35.4% | [2] -6.65% | [3] -14.1% | [4] 14.9% | [5] -18.1% | [6] -8.85%
